Source: PubChem BioAssay (NCATS)
Calls of active or inactive are those of the source. Calls come from the whole dose curve; as a rule, active = well fitted cell-killing curve with a large enough effect; inconclusive = small, poorly fitted or top-dose-only effect; inactive = flat fitted curve, though single readings scatter.

Assay: Cell Viability - LYMP1-002 - Assay at 24 hr (AID 993)
Details: LYMP1-002 lymphoblastoid cells viability; series mostly up to 92.2 µM; activity change, negative = cytotoxicity: at the top concentration
Text: NIH Chemical Genomics Center [NCGC]
NIH Molecular Libraries Screening Centers Network [MLSCN]
National Institutes of Environmental Health Sciences [NIEHS]
National Toxicology Program [NTP]
We have developed a 1536-well cell-based assay for quantitative high throughput screening (qHTS) against a number of cell lines to determine in vitro cytotoxicity of small molecules. This particular assay uses a human lymphoblastoid cell line (LYMP1-002) purchased from Coriell Institute for Medical Research.
NCGC Assay Protocol Summary:
The CellTiter-Glo luminescent cell viability assay (Promega) is a homogeneous method to measure the number of viable cells in culture. The end point readout of this assay is based on quantitation of intracellular ATP, an indicator of metabolic activity, using the luciferase reaction. Luciferase catalyzes the oxidation of beetle Luciferin to oxyluciferin and light in the presence of ATP. The luminescent signal is proportional to amount of ATP present.
Using the CellTiter-Glo luminescent cell viability assay, the amount of cellular ATP was measured in the lymphoblastoid cell line with complete culture medium following compound treatment for 24 hours. The assay was performed in opaque white Kalypsys 1536-well plates. In the screen, tetraoctylammonium bromide was used as positive control. Library compounds were measured for their ability to cause acute toxicity in the cell line, as reflected by a decrease in intracellular ATP levels, in a concentration-dependent manner. […] AC50 values were determined from concentration-response data modeled with the standard Hill equation.
qHTS protocol for CellTiter Glo lymphoblastoid cellular assay
[Step] [Parameter] [Value] [Description]
1. Reagent; 5 uL; 2500 lymphoblastoid cells/well
2. Time; 5 hr; 37 C incubation
4. Controls; 23 nL; Tetraoctylammonium bromide 6.4pM to 92 uM
5. Time; 24 hr; 37 C incubation
6. Reagent; 5 uL; CellTiter Glo reagent
7. Time; 30 min; Room Temperature
8. Detection; Luminescence; Viewlux plate reader
Keywords: cell viability, cytotoxicity, lymphoblastoid cell line, luminescence, NTPHTS, NTPHTS_NCGC, NIEHS, DSSTox, MLSMR, MLSCN, NIH Roadmap, qHTS, NCGC
% is set by controls: 0 for no effect and ±100 for the full control effect; potency is the fitted concentration of half-maximal effect.

Row | Structure (SMILES) | activity change, negative = cytotoxicity | Potency
1 | CC(=O)c1ccc(S(=O)(=O)NC(=O)NC2CCCCC2)cc1 | 6.04% (inactive) | –
2 | CC(=O)O[C@]1(C(C)=O)CC[C@H]2[C@@H]3C=C(Cl)C4=CC(=O)[C@@H]5C[C@@H]5[C@]4(C)[C@H]3CC[C@@]21C | -6.47% (inactive) | –
3 | CN(C)CCC(c1ccccc1)c1ccccn1 (centres undefined) | 1.11% (inactive) | –
4 | CC/C(=C(\c1ccccc1)c1ccc(OCCN(C)C)cc1)c1ccccc1 | – | 50.1 µM (active)
5 | CCn1cc(C(=O)O)c(=O)c2ccc(C)nc21 | 2.96% (inactive) | –
6 | CCCCC1C(=O)N(c2ccccc2)N(c2ccccc2)C1=O | 0.632% (inactive) | –
7 | O=C(O)c1cc(O)c2c(c1)C(=O)c1cccc(O)c1C2=O | 3.6% (inactive) | –
8 | O=C(O)Cc1cccc2ccccc12 | 0.715% (inactive) | –
9 | CC1=C(/C=C/C(C)=C/C=C/C(C)=C/C(=O)Nc2ccc(O)cc2)C(C)(C)CCC1 | – | 50.1 µM (active)
10 | O=c1c(O)c(-c2ccc(O)cc2)oc2cc(O)cc(O)c12 | 7.29% (inactive) | –
11 | O=c1c(-c2ccc(O)cc2)coc2cc(O)ccc12 | -4.49% (inactive) | –
12 | O=c1[nH]cnc2c1ncn2[C@H]1CC[C@@H](CO)O1 | 10.1% (inactive) | –
13 | CCCNC(=O)NS(=O)(=O)c1ccc(Cl)cc1 | -3.41% (inactive) | –
14 | O=C1NC(=O)C(c2ccccc2)(c2ccccc2)N1 | -1.53% (inactive) | –
